The nature of assay [1]: qHTS RealTime-Glo MT Cell Viability Assay in HepG2 cells - 40 hour (AID 1224870). Note: nearly all actives have a fitted effect of over 50% in size. Put shortly:
(§1)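 HepG2 cells mixed with RealTime-Glo MT reagents (NanoLuc plus cell-permeant prosubstrate) were seeded at 600 cells/well, incubated 5 h at 37 C/5% CO2, then pinned with compounds in DMSO; nonlytic luminescence tracked viability during 40 h treatment.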

Assay [2] in a line: A CellTox Green Cytotoxicity Assay to monitor cytotoxicity in HEK293 cells - 40 hour (AID 1224871). Note: nearly all actives have a fitted effect of over 45% in size. In short, it runs like this: (§2)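 Read-out: fluorescence of a cell-impermeant cyanine dye staining DNA of dead cells, proportional to cytotoxicity. HEK293, 600 cells/well with reagent, compound (23 nL DMSO) added after 5 h; reads at 0, 8, 16, 24, 32, 40 h.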
Assay [3] in a line: qHTS RealTime-Glo MT Cell Viability Assay in HepG2 cells - 8 hour (AID 1224873). Note: nearly all actives have a fitted effect of over 55% in size. Put shortly:
as §1

A short description of assay [4]: qHTS RealTime-Glo MT Cell Viability Assay in HEK293 cells - 40 hour (AID 1224874). Note: nearly all actives have a fitted effect of over 50% in size. As to conditions: RealTime-Glo luminescence; max response: stronger effect = lower value. Put shortly:
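Luminescence readout at each listed time point; HEK293, 600 cells/well, RealTime-Glo MT reagent added with cells; compounds pinned (23 nL in DMSO) after 5 h at 37 C; continuous culture at 37 C.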

Assay [5] can be described thus: A CellTox Green Cytotoxicity Assay to monitor cytotoxicity in HEK293 cells - 24 hour (AID 1224875). Note: nearly all actives have a fitted effect of over 45% in size. Note: potency is the fitted concentration of half-maximal effect. Put shortly: as §2
A short description of assay [6]: A CellTox Green Cytotoxicity Assay to monitor cytotoxicity in HepG2 cells - 16 hour (AID 1224876). Note: nearly all actives have a fitted effect of over 45% in size. In short, it runs like this:
(§3)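 HepG2, 600 cells/well premixed w/ CellTox Green; 5 h settle, 37 C/5% CO2; pintool cpd add (DMSO); 37 C, 40 h; fluorescence read at 0, 8, 16, 24, 32, 40 h.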

Assay [7] can be described thus: qHTS RealTime-Glo MT Cell Viability Assay in HepG2 cells - 32 hour (AID 1224877). Note: nearly all actives have a fitted effect of over 55% in size. In short, it runs like this:
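Compound treatment began 5 h after plating HepG2 cells (600/well) with NanoLuc luciferase and prosubstrate. Plates stayed at 37 C for 40 h; luminescence was captured at six time points, 0 h through 40 h.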
In general terms: qHTS replaces the single test concentration by a dilution series.

Assay [8] can be described thus: A CellTox Green Cytotoxicity Assay to monitor cytotoxicity in HepG2 cells - 40 hour (AID 1224879). Note: nearly all actives have a fitted effect of over 40% in size. In short, it runs like this:
as §3

Assay [9] is described as follows: A CellTox Green Cytotoxicity Assay to monitor cytotoxicity in HepG2 cells - 24 hour (AID 1224878). Note: nearly all actives have a fitted effect of over 45% in size. In short, it runs like this: as §3
A short description of assay [10]: qHTS RealTime-Glo MT Cell Viability Assay in HEK293 cells - 16 hour (AID 1224872). Note: top concentration of the series differs between compounds; nearly all actives have a fitted effect of over 50% in size. In short, it runs like this:
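Quantitative high-throughput screen of the Tox21 10K library in HEK293: cells and RealTime-Glo reagents plated together, compound added at 5 h, luminescence monitored through 40 h at 37 C.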

Inconclusive results are not listed. Unmarked numbers belong to inactive results. The source made the active and inactive calls. Calls come from the whole dose curve; as a rule, active = well fitted curve in the direction sought with a large enough effect in the repeat runs; inconclusive = weak or mixed curves; inactive = no such curve, though single readings can be large; an effect the other way counts as inactive or inconclusive.
% is set by controls: 0 for no effect and ±100 for the full control effect.

In the case of `CCC(C)OC(=O)N1CCCCC1CCO` (configuration not stated), the Potency entry in [1], in [2], in assay [5], in [6], in assay [7] and in assay [8] was “inactive” throughout. Moreover, the compound was classed as inactive in assay [3]. Also, the max response in assay [4] is -15.9%.

Regarding `O=C1C(CCS(=O)c2ccccc2)C(=O)N(c2ccccc2)N1c1ccccc1` (configuration not stated), the Potency entry in assay [1], in assay [2], in assay [6], in assay [7] and in assay [8] was “inactive” each time. Further, the call in assay [3] was inactive. In [4], the max response was 1.04%.

As for `CCCOc1ccccc1-c1nc2n[nH]nc2c(=O)[nH]1`, the Potency result in assay [1], in assay [2], in assay [5], in assay [6], in [9] and in [8] was “inactive” each time. Moreover, the compound was called inactive in assay [3].

For `CC1(C)SC(C)(C)SC(C)(C)S1`, the Potency entry in [1], in assay [2] and in assay [7] was “inactive” in each case. For the same compound, the compound was called inactive in assay [3].

Turning to `CO`, the Potency result in assay [1], in [2], in [6], in assay [7], in assay [9] and in [8] was “inactive” throughout. Further, the call in assay [3] was inactive. Moreover, the max response in assay [4] is 3.26%.

As to `Nc1[nH]c(=O)ncc1F`, the Potency result in assay [1], in assay [2], in assay [6], in assay [9] and in assay [8] was “inactive” throughout. The compound was classed as inactive in [3]. Also, the max response in assay [4] was 0.113%.

Consider `CC(C)[N+](C)(C)CC(O)COc1cccc2ccccc12` (configuration not stated), for which the Potency result in assay [2], in assay [10], in assay [6], in [9] and in [8] was “inactive” in each case. For the same compound, in assay [3], the call was inactive. The max response in assay [4] is 6.37%.

For the compound `CC(=O)NC(Cc1ccccc1)C(=O)O` (configuration not stated), the Potency result in assay [1], in assay [2], in [5], in assay [6], in [7] and in assay [8] was “inactive” in each case. Also, the result in [3] was inactive. Moreover, in assay [4], the max response was 5.56%.

For `NC(=O)c1ncn([C@@H]2O[C@H](CO)[C@@H](O)[C@H]2O)c1O`, the Potency entry in assay [1], in assay [10] and in assay [7] was “inactive” in each case. In addition, the compound was classed as inactive in assay [3]. The max response in assay [4] was 9.45%. Besides, in [5], the Potency was 19 µM (active).

These data come from PubChem BioAssay (Tox21).
